Assay [1] deals with Estrogen receptor (Homo sapiens) (UniProt P03372). Nature of the assay: CCTE_Deisenroth_AIME_384WELL_LUC_Shift: CCTE's 384-well Estrogen Receptor Transactivation Assay with AIME metabolic competence data shift (ERTA luciferase; difference in metabolism positive and negative), Deisenroth Lab (AID 2284041).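 Note: shift is response with S9 minus without S9 so positive means metabolism raised ER signal.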 In a few lines:
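Test chemicals (0.002–200 uM, 10-point) were pre-incubated 2 h with alginate microspheres containing phenobarbital/beta-naphthoflavone-induced male Sprague Dawley rat liver S9 or water, then medium was transferred to VM7Luc4E2 cells for 24 h luciferase readout; shift = S9-positive minus S9-negative normalized response.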

Assay [2] is described as follows: CCTE_Shafer_MEA_dev_active_electrodes_number: CCTE's Neural Network Formation Assay for Number of Active Electrodes, Shafer Lab (AID 2284040; active = hit-call score of the fitted dose curve at least 0.9, where 1 is the maximum;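 note: potency for loss of active electrodes versus DMSO so lower counts are hits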). In a few lines:
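Developing rat cortical networks on MEAs, exposed DIV 0–12. Value is the AUC of active-electrode counts (≥5 spikes/min) from days 5, 7, 9, 12, relative to DMSO.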

A short description of assay [3]: CCTE_Shafer_MEA_dev_burst_rate: CCTE's Neural Network Formation Assay for Burst Rate, Shafer Lab (AID 2284042).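 Note: potency for loss of burst rate below DMSO control.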 In a few lines:
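Exposure ran continuously over 12 days of network development in rat cortical cultures, with compound refreshed during full media changes on DIV 5 and 9. Single-electrode bursts per recording time, well-mean over active electrodes, trapezoidal AUC across days 5–12, fitted downward relative to DMSO.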

The nature of assay [4]: CCTE_Shafer_MEA_dev_bursting_electrodes_number: CCTE's Neural Network Formation Assay for Number of Bursting Electrodes, Shafer Lab (AID 2284043; active = hit-call score of the fitted dose curve at least 0.9, where 1 is the maximum;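 note: potency is for loss of bursting electrodes relative to DMSO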). In a few lines: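 Number of electrodes reaching ≥1 burst every 2 min was recorded at DIV 5, 7, 9 and 12 and collapsed as trapezoidal area under the curve. Cultures were rat cortical neurons on MEA plates, dosed continuously from plating with medium and treatment refreshed on DIV 5 and 9.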

Assay [5] can be described thus: CCTE_Shafer_MEA_dev_burst_duration_mean: CCTE's Neural Network Formation Assay for Mean Burst Duration, Shafer Lab (AID 2284045).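 For AC50: curve fitted for loss meaning shorter burst duration than DMSO.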 In a few lines:
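Mean single-electrode burst duration (first to last spike), averaged over bursting electrodes per well, then integrated as area-under-curve across recordings at days 5, 7, 9 and 12. Rat cortical cultures on MEAs, compound present from plating, refreshed at feeds.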

A short description of assay [6]: CCTE_Shafer_MEA_dev_interburst_interval_mean: CCTE's Neural Network Formation Assay for Mean Interburst Interval, Shafer Lab (AID 2284046).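 Note: well-mean interburst interval of bursting electrodes as AUC over four recording days; curve fitted for decrease in interburst interval relative to DMSO.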 In a few lines:
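Primary rat cortical neurons on PEI-coated 48-well MEA plates (laminin added with cells at plating) (16 electrodes/well), exposed from plating day 0 with renewal at DIV 5 and 9. Mean inter-burst interval averaged over bursting electrodes, AUC across days 5, 7, 9, 12; DMSO baseline.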

The nature of assay [7]: CCTE_Shafer_MEA_dev_inter_network_spike_interval_mean: CCTE's Neural Network Formation Assay for Mean Inter-network Spike Interval, Shafer Lab (AID 2284047).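 For AC50: potency for a decrease in mean inter-network spike interval below DMSO.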 In a few lines:
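Mean time between consecutive network-spike peaks, recorded extracellularly (adaptive spike detection) on DIV 5, 7, 9 and 12, summarized as trapezoidal AUC. Rat cortical cultures on MEAs dosed continuously days 0–12, re-dosed at feeds; loss-of-signal fit relative to DMSO.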

Assay [8] can be described thus: CCTE_Shafer_MEA_dev_network_spike_peak: CCTE's Neural Network Formation Assay for Mean Number of Electrodes in Network Spike, Shafer Lab (AID 2284049).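 Note: fitted for loss of signal meaning fewer electrodes in network spikes than DMSO.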 In a few lines: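 Rat cortical primary culture, 1.5 x 10^5 cells/well, 48-well MEA (16 electrodes/well). Dosing day 0 through DIV 12, full media/compound exchange DIV 5, 9. AxIS adaptive spike detection; AUC over days 5/7/9/12; loss-of-signal vs DMSO.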

Assay [9] can be described thus: CCTE_Shafer_MEA_dev_spike_duration_mean: CCTE's Neural Network Formation Assay for Mean Spike Duration, Shafer Lab (AID 2284051).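 Note: potency for a decrease in mean network spike duration versus DMSO.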 In a few lines: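 Spontaneous activity was recorded on days 5, 7, 9 and 12 from rat cortical cultures grown on microelectrode arrays and dosed continuously from day 0, with media and compound renewed after the DIV 5 and 9 recordings. Network-spike duration was collapsed by area under the curve.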

A short description of assay [10]: CCTE_Shafer_MEA_dev_per_network_spike_spike_number_mean: CCTE's Neural Network Formation Assay for Mean Number of Spikes in a Network Spike, Shafer Lab (AID 2284053).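 Note: fitted as decrease in spikes per network spike relative to DMSO.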 In a few lines: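 Mean spike count within each network spike, taken in a 0.05 s window at its peak, was recorded on days 5, 7, 9 and 12 and integrated as trapezoidal area under the curve. Rat cortical cultures on MEA plates received continuous compound from day 0, refreshed at medium changes on DIV 5 and 9.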

Assay [11] in a line: CCTE_Shafer_MEA_dev_per_network_spike_spike_percent: CCTE's Neural Network Formation Assay for Percent of Spikes in a Network Spike, Shafer Lab (AID 2284054). In a few lines: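 Metric: fraction of spikes falling in a 0.05 s window at network-spike peaks. Recordings were made on days 5, 7, 9 and 12 and collapsed by trapezoidal AUC. Cultures were rat cortical neurons on MEA plates, dosed continuously from plating, re-dosed at media changes.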

Assay [12] is described as follows: UKN5_HCS_SBAD2_cell_viability: Viability Assessment in the University of Konstanz (UKN) Leist Lab Neurite Outgrowth Assay in human iPSC-derived immature Dorsal Root Ganglia Neurons (UKN5) (AID 2284056). In a few lines: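 iPSC-derived immature peripheral neurons (SBAD2) seeded on Matrigel with CHIR99021, SU5402 and DAPT, dosed 1 h later for 24 h. Viability from Hoechst H-33342 and calcein-AM live staining, high-content imaging; bidirectional fit versus DMSO.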

The nature of assay [13]: CCTE_Shafer_MEA_dev_LDH: CCTE's Lactate Dehydrogenase Assay for Cytotoxicity in the Neural Network Formation Assay, Shafer Lab (AID 2284068; active = hit-call score of the fitted dose curve at least 0.9, where 1 is the maximum;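 note: exposure for twelve days from plating with re-dosing on DIV 5 and 9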). In a few lines: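 Primary rat cortical neurons were cultured on PEI-coated MEA plates and exposed from plating through day 12, with compound renewed at medium changes on DIV 5 and 9. LDH activity was read spectrophotometrically; loss of signal versus DMSO indicates reduced viability.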

A short description of assay [14]: CCTE_Shafer_MEA_acute_AB: CCTE's Alamar Blue Assay for Cytotoxicity in the Neural Acute Assay, Shafer Lab (AID 2284069; active = hit-call score of the fitted dose curve at least 0.9, where 1 is the maximum;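 note: active compounds lower the viability signal compared with DMSO wells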). In a few lines:
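Resazurin reduction (CellTiter Blue, 1:6 in fresh medium) read at ex 544/em 590 nm marks viability loss relative to DMSO. Cells: primary rat cortical neuron networks on microelectrode arrays, treated after baseline recording at 13 or 15 days in vitro.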
A general note: Alamar Blue is a resazurin reagent that responds to reducing activity.

A short description of assay [15]: UKN5_HCS_SBAD2_neurite_outgrowth: University of Konstanz (UKN) Leist Lab Neurite Outgrowth Assay in human iPSC-derived immature Dorsal Root Ganglia Neurons (UKN5) (AID 2284070). The note with it: actives raise or lower the signal. In a few lines: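 Neurite outgrowth is quantified as calcein-AM-labelled neurite area in human iPSC-derived peripheral neurons treated for 24 h, starting 1 h after plating in medium with CHIR99021 (1.5 uM), SU5402 (5 uM) and DAPT (5 uM).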

Assay [16] can be described thus: CCTE_Shafer_MEA_dev_AB: CCTE's Alamar Blue Assay for Cytotoxicity in the Neural Network Formation Assay, Shafer Lab (AID 2284083; active = hit-call score of the fitted dose curve at least 0.9, where 1 is the maximum;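 note: resazurin reduction fluorescence as viability of cultured neurons; twelve days of exposure from plating with re-dosing on DIV 5 and 9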). In a few lines:
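Resazurin fluorescence, relative to DMSO, gauges viability after twelve days of exposure that began at plating of rat cortical neurons (1.5 x 10^5 cells/well, 48-well MEA); treatment renewed with full medium exchange on DIV 5 and 9.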

A short description of assay [17]: CCTE_Shafer_MEA_acute_LDH: CCTE's Lactate Dehydrogenase Assay for Cytotoxicity in the Neural Acute Assay, Shafer Lab (AID 2284086; active = hit-call score of the fitted dose curve at least 0.9, where 1 is the maximum;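 note: active means LDH release rises above DMSO vehicle level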). In a few lines:
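Cytotoxicity readout: spectrophotometric LDH activity in supernatant of rat primary cortical neurons, post-plating day 13 or 15, sampled after 40 min compound exposure; signal gain relative to DMSO baseline.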

Assay [18] in a line: CCTE_Shafer_MEA_dev_mutual_information_norm: CCTE's Neural Network Formation Assay for Mutual Information Normalization, Shafer Lab (AID 2284091).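 Note: mutual information between electrodes summarised as area under curve across four recording days; potency is for a decrease in mutual information relative to DMSO.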 In a few lines: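 Shared information across electrodes, tracked on days 5, 7, 9 and 12 of network development and collapsed as trapezoidal area under the curve. Rat cortical cultures were treated continuously from plating, with treatment renewed at feeds on DIV 5 and 9; DMSO baseline, negative-direction fit.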

The next assay concerns DIO2 (gene 1734). In words: CCTE_GLTED_hDIO2: CCTE's human Deiodinase 2 (DIO2) Inhibition Assay, Great Lakes Toxicology and Ecology Division (GLTED) Lab (AID 2284050; active = hit-call score of the fitted dose curve at least 0.9, where 1 is the maximum). In a few lines:
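Triplicate cell-free incubations (3 h) of human DIO2 with chemical preceded colorimetric Sandell-Kolthoff quantitation of liberated iodide; DMSO served as negative control for curve fitting.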

For another assay, the system named is DIO3 (gene 1735). In words: CCTE_GLTED_hDIO3: CCTE's human Deiodinase 3 (DIO3) Inhibition Assay, Great Lakes Toxicology and Ecology Division (GLTED) Lab (AID 2284055; active = hit-call score of the fitted dose curve at least 0.9, where 1 is the maximum;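 note: potency is for inhibition seen as loss of released iodide signal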). In a few lines:
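Steps: incubate adenovirus-produced hDIO3 with chemical for 3 hours; detect freed iodide via cerium-arsenic Sandell-Kolthoff colorimetry; compare with DMSO baseline.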

Structures are written as SMILES. Inconclusive results are not listed. The source made the active and inactive calls. Rule for the calls, unless noted: active = hit-call score of the fitted dose curve at least 0.9, where 1 is the maximum; inactive = score below 0.9.

Chain of Estrogen receptor (Homo sapiens) (P03372 whole entry, looked up): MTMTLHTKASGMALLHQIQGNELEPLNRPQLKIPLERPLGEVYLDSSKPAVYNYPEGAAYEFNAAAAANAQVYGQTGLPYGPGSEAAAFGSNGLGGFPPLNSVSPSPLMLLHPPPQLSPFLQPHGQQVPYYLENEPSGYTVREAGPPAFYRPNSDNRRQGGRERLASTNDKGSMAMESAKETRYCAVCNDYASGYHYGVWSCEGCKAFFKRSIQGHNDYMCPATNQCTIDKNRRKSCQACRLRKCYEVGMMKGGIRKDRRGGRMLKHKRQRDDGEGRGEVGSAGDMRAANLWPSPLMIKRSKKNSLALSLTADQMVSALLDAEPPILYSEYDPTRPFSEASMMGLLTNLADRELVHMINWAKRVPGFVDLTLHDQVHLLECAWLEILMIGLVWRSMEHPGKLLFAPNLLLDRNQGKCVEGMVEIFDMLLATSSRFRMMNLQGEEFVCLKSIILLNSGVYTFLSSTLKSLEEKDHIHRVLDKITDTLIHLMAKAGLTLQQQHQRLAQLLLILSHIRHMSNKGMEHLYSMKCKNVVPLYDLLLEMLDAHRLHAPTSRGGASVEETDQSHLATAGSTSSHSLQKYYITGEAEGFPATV

As for `CCCCCCCCSC(=O)Oc1cc(Cl)nnc1-c1ccccc1`, the result in assay [1] was inactive.
The same measure, in the same setting: for `NNC(=S)NN` the value was “inactive”.
The term AC50 denotes the concentration at which the activity in the assay is half-maximal. For the compound `C=C(C)C(=O)[O][Sn]([CH2]CCC)([CH2]CCC)[CH2]CCC`, the half-maximal activity concentration (AC50) is 26.6 nM (active) in assay [2]; 22.5 nM (active) in [3]; 19.9 nM (active) in assay [4]; 26.6 nM (active) in [5]; 48.2 nM (active) in assay [6]; 39.4 nM (active) in assay [8]. Further, the AC50 in assay [9] was 31.2 nM (active); in assay [10] it was 30.1 nM (active); in assay [11], 1980 nM (active); in [12], 246 nM (active); in assay [13], 1980 nM (active); in assay [14], 4690 nM (active). For the same compound, the AC50 was 127 nM (active) in assay [15], 91.5 nM (active) in assay [16] and 12.3 nM (active) in [18]. Besides, the call in assay [7] and in assay [17] was inactive.
Consider `O=C(NCO)NCO`, for which, in [1], the result was inactive.
Consider `OCC(O)CCl` (centres undefined), for which the concentration at half-maximal activity (AC50) in [1] is 2.81 nM (active).
`O=C1C2(Cl)C3(Cl)C4(Cl)C(Cl)(Cl)C5(Cl)C3(Cl)C1(Cl)C5(Cl)C24Cl` (centres undefined): the AC50 in [2] is 4580 nM (active); in assay [3], 3990 nM (active); in assay [4] it was 3550 nM (active); in assay [6], 3750 nM (active); in assay [7], 1.31 nM (active); in [8], 5380 nM (active). Besides, the AC50 with DIO2 (gene 1734) was 28300 nM (active); in [9], 5430 nM (active); in [10] it was 341 nM (active); in the assay on DIO3 (gene 1735), 4510 nM (active); in assay [13], 8190 nM (active); in [15], 14600 nM (active). The AC50 in assay [16] was 8770 nM (active); in assay [18], 125 nM (active). Also, the call in assay [5], in [12], in assay [14] and in [17] was inactive.
`CNC`: the outcome in assay [1] was inactive.
Take `ClC1(Cl)C2(Cl)C3(Cl)C4(Cl)C(Cl)(Cl)C5(Cl)C3(Cl)C1(Cl)C5(Cl)C24Cl` (centres undefined): the AC50 is 2070 nM (active) in [2]; 2640 nM (active) in assay [3]; 1620 nM (active) in assay [4]; 3370 nM (active) in assay [6]; 2320 nM (active) in [8]; 2350 nM (active) in [9]. Also, the AC50 in [10] is 2680 nM (active); in [11], 2320 nM (active); in assay [13], 1920 nM (active); in assay [16], 2830 nM (active); in [18] it was 2050 nM (active). The outcome in assay [5], in [7] and in assay [14] was inactive.

(Values after PubChem BioAssay (EPA / NIEHS).)
